Source: PubChem BioAssay (National Center for Advancing Translational Sciences (NCATS))
Sampled rows, rich in hits. Any-hit rate of the full collection: about 0.83%.
Six1-Eya2 inh: inhibitors of human Six1/Eya2 interaction; Q15475+O00167; AlphaScreen GST-Six1/His-Eya2 binding, biochemical; active compounds read low; activity change, % (test concentration not listed); actives 0.56% (n = 360,000); AID 651725
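Six1/Eya2 binding was read as AlphaScreen signal after compounds were pinned into GST-Six1 plus His-tagged Eya2 (5X stock 250/500 nM) in pH 8.0 Tris/NaCl/TCEP buffer, beads added, then incubated 1 h, 37 C, dark.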
Menin-MLL TR inh: inhibitors of human menin-MLL interaction, mutant MLL peptide; actives 0.23% (n = 270,000); Menin + Texas Red MLL mutant peptide, fluorescence polarization; Potency, µM (highest dose often 61.6 µM), hits mostly inhibitors; active = well fitted inhibition curve with a large enough effect in the polarisation, with a control signal flat, not every such curve was filed as active; inconclusive = small, poorly fitted or top-dose-only effect, or effect the other way, or a change in a side signal; inactive = no such curve, though single readings can be large or run the other way; the % refers to the polarisation
CXXC DNA block: MLL CXXC-DNA interaction inhibition; Q03164; MLL-CXXC / FITC-HOXA9 DNA fluorescence polarization; Potency, µM (highest dose often 115 µM), actives largely listed as inhibitors; actives 0.037% (n = 290,000); active = well fitted inhibition curve with a large enough effect in the polarisation, with a control signal flat, not every such curve was filed as active; inconclusive = small, poorly fitted or top-dose-only effect, or effect the other way, or a change in a side signal; inactive = no such curve, though single readings can be large or run the other way; the % refers to the polarisation
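Fluorescence polarization: 7 uM MLL-CXXC (stock) preincubated 5 min with compounds, then 50 nM fluorescein-HOX-A9 DNA (stock) added; 30 min ambient. Buffer 50 mM Tris-HCl pH 7.5, 50 mM NaCl, 1 mM DTT, 0.05% BSA.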
Menin MLL FP FL: menin-MLL binding inhibition, fluorescein peptide. Fluorescence polarization, fluorescein-MLL peptide displacement from menin. FP activity change, % at 61.4 µM. 290,000 tested, under 10 active. AID 1766; active = well fitted curve in the direction sought with a large enough effect in the polarisation, not every such curve was filed as active; inconclusive = small, poorly fitted or top-dose-only effect, or effect the other way, or a change in a side signal; inactive = no such curve, though single readings can be large or run the other way; the % refers to the polarisation
GLS inh: inhibitors of human glutaminase (GLS); O94925; GLS enzymatic activity, qHTS titration; Potency, µM (highest dose often 45.5 µM), actives largely listed as inhibitors; actives 0.21% (n = 410,000); AID 624170; active = well fitted inhibition curve with a large enough effect; inconclusive = small, poorly fitted or top-dose-only effect, or another doubt; inactive = no such curve, though single readings can be large or run the other way
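hKGA in 45 mM KH2PO4 pH 8.2, 0.02% Tween-20 with pin-transferred compounds; 1 mM L-glutamine (stock) plus glutamate oxidase/HRP/Amplex Red coupling added. Fluorescence read initially and after 30 min at RT.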
CtBP-E1A blk: blocks the CtBP interaction with E1A | AlphaScreen GST-E1A/His-CtBP binding, 1536-well; active compounds read low | activity change, % (no concentration beside the values) | actives 0.49% (n = 340,000)
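Homogeneous bead-based format: GST-tagged E1A captured on glutathione donor beads, His-tagged CtBP on nickel acceptor beads; compounds precede bead addition by 2 h at 37 °C.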
Hits are given with their value; . = inactive; ? = inconclusive; / = no result given; [ ] = another dose, or the depositor's remark. Rule as the data show it, unless noted: active = activity change below about -65%; inconclusive = mostly about -30% to -63%; inactive = weaker than that.

SMILES | Six1-Eya2 inh | Menin-MLL TR inh | CXXC DNA block | Menin MLL FP FL | GLS inh | CtBP-E1A blk
CO[C@@H]1COC(=O)C/C=C\[C@@H](C)[C@@H]2C=C[C@H](O)[C@@H](COC(=O)CCC[C@H]1C)O2 | / | .[11.7 µM] | / | .[11.7 µM] | / | /
CC1CCCN(c2ccc(N)cc2C(N)=O)C1 (centres undefined) | . | . | . | . | 7.1µM | .
Nc1nc(F)nc2c1ncn2[C@@H]1O[C@H](COP(=O)(O)O)[C@@H](O)[C@@H]1O | / | / | / | / | . | /
Nc1c(Cl)ncnc1N/N=C/c1ccccn1 | -87.0 | . | . | . | . | -86.3
Nc1ccc(O)c(C(=O)O)c1 | / | ? | / | . | 15.8µM | /
COc1ccc(N2C=C3C(=O)C(C)(OC(=O)C4CCCC4)C(=O)C=C3C=C2c2ccsc2)cc1 (centres undefined) | / | .[11.7 µM] | / | .[11.7 µM] | / | /
Cc1ccc(Nc2c(-c3ccccn3)nc3ccc(C)cn23)cc1 | -93 | ? | ? | . | . | /
COc1ccc(/C=C/C(=O)NC(=S)Nc2ccc(S(=O)(=O)Nc3ccc(OC)nn3)cc2)cc1 | ? | ? | . | . | . | -77.0
COc1ccc(N=C2S/C(=C\c3ccc(OCC(=O)O)cc3)C(=O)N2CCc2c[nH]c3ccccc23)cc1 | -80 | ? | . | . | 10µM | .
Cn1c2ccccc2c2cc([N+](=O)[O-])ccc21 | . | / | . | . | . | .
Cc1oc(-c2cccc(Br)c2)nc1CSc1nc2ncccc2[nH]1 | / | / | / | / | . | /
Cc1ccccc1NC(=O)c1ccc(C)c(S(=O)(=O)Nc2cccnc2)c1 | . | / | . | / | . | .
O=C(O)COc1ccc2c(c1)O/C(=C\c1ccco1)C2=O | ? | . | . | ? | 10µM | .
NC(=O)c1cc(N)ccc1N1CCCC1 | . | ? | . | . | . | .
Cc1ccc(Nc2c(-c3ccccn3)nc3cc(C)ccn23)cc1 | -82 | . | ? | . | ? | -93
Cc1cc(C)cc(NC(=O)CSc2nc3c(cnn3-c3ccc(F)cc3)c(=O)[nH]2)c1 | / | / | / | / | . | /
O=C(NC1=C(Nc2ccc(Cl)cc2)C(=O)c2ccccc2C1=O)c1ccccc1 | ? | . | . | . | . | ?
Cc1ccn2c(Nc3ccc4c(c3)OCO4)c(-c3ccc(C)o3)nc2c1 | / | / | / | / | . | /
COc1ccccc1C(=O)NNC(=S)NC(=O)c1cccs1 | / | / | . | / | / | /
COc1cccc(Nc2nc(-c3sc(N)nc3C)cs2)c1 | ? | ? | . | . | . | -72.0
COc1cc2c3cc1Oc1c(OC)c(OC)cc4c1[C@@H](Cc1ccc(OC(=O)c5ccc([N+](=O)[O-])cc5)c(c1)Oc1ccc(cc1)C[C@@H]3N(C)CC2)N(C)CC4 | / | . | / | . | / | /
CC(CN1CCOCC1)C(Cc1ccccc1)(Cc1ccccc1)C(=O)N1CCCC1 (centres undefined) | / | / | / | / | . | /
CC(NC(=O)C1CCN(C(=O)c2ccc(-n3ccc4ccccc43)s2)CC1)c1ccccc1 (centres undefined) | / | / | / | / | . | /
O=C(NNc1ccccn1)C(=O)NNS(=O)(=O)c1ccc(Cl)cc1 | -85 | / | ? | . | . | ?
CN(C)c1ccc(C=c2c3cc([N+](=O)[O-])ccc3n3c2cc(-c2ccccc2)[n+]3C)cc1 | -80 | / | / | / | . | .
CCC(C)NC(=O)CSC1=Nc2ccccc2C2=NC(CC(=O)NCc3ccccc3)C(=O)N12 (centres undefined) | . | . | . | . | ? | .
COc1ccc(OC)c(-c2csc(NC(=O)C3c4ccccc4Oc4ccccc43)n2)c1 | . | 14µM | . | . | . | .
